Screening data from PubChem BioAssay.
An excerpt weighted towards active compounds, which were near 21% of everything screened.
Giardia FBPA inh – qHTS Assay for Inhibitors of Fructose-1,6-bisphosphate Aldolase from Giardia Lamblia. A8B2U2. purified Giardia FBPA. Potency, µM (highest dose often 59.6 µM), actives largely listed as inhibitors. 0.71% of 290,000 active. AID 2451, 2010; also: nearly all actives have a fitted effect of over 55% in size
Target sequence (A8B2U2 whole entry, looked up): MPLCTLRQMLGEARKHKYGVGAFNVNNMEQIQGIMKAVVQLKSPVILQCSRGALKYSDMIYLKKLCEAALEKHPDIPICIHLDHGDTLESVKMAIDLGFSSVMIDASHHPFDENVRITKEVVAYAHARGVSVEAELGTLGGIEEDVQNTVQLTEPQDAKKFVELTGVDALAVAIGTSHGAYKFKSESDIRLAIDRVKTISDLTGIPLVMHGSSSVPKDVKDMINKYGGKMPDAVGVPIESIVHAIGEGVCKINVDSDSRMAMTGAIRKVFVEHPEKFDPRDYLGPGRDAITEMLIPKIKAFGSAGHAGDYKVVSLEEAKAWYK
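40 nM FBPA preincubated 10 min at RT with compound (up to 57.5 uM final), then substrate plus GAPDH/TPI/NAD/arsenate coupling and diaphorase/resazurin added. Fluorescence read after 20 min at RT, 525/598 nm.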
Pf growth 48h – Primary qHTS for delayed death inhibitors of the malarial parasite plastid, 48 hour incubation | 5.9% of 310,000 active | P. falciparum luciferase growth in erythrocytes, 48 h | Potency, µM (top dose mostly 28.7 µM), hits mostly inhibitors | AID 504832, 2011
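Cell-based growth assay: transgenic P. falciparum expressing firefly luciferase, cultured in red cells within RPMI 1640 containing 0.5% w/v Albumax, 24 mM bicarbonate and gentamycin. A drop in luciferase activity indicates inhibition.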
NS1 inh – qHTS Assay for Inhibitors of Influenza NS1 Protein Function | 0.4% of 270,000 active | Potency, µM (doses to about 46.1 µM) | AID 2326, 2010; calls by dose curve; also: actives are rising curves; nearly all actives have a fitted effect of over 50% in size
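Read-out: OD600 growth recovery of NS1-expressing budding yeast. Cells grown overnight at 30C in -URA glucose medium, washed, resuspended and diluted 1:100 in 2% galactose assay medium, pH 6.0. Same strain lacking NS1 served as positive control.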
Pf growth 96h – Primary qHTS for delayed death inhibitors of the malarial parasite plastid, 96 hour incubation | P. falciparum luciferase reporter growth, 96 h | 6.9% of 320,000 active | AID 504834, 2011 | Potency, µM (doses to about 28.7 µM), actives largely listed as inhibitors
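Compounds incubated with erythrocytes infected by luciferase-expressing P. falciparum (2% hematocrit, 0.05% parasitemia final) for 96 hours, 37 C in 5% CO2. Growth inhibition scored as decreased luciferase luminescence.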
Cycloheximide cs – Cycloheximide Counterscreen for Small Molecule Inhibitors of Shiga Toxin | cell reporter, cycloheximide protein synthesis inhibition counterscreen | 12% of 300,000 active | max response, %; in the data active = max response mostly above about 13%, no sharp cut-off; inactive = mostly below about 14%; also: read at 38.3 µM for the half of the compounds with a filed dose
Shiga inhibitor – A qHTS for Small Molecule Inhibitors of Shiga Toxin. AID 2315, 2010. 9.2% of 290,000 active. inhibition, % at 38.7 µM. Vero cells, Shiga toxin protein synthesis inhibition reporter; in the data active = inhibition mostly above about 28%, no sharp cut-off; inactive = mostly below about 43%
Numbers stand for hits; n = inactive; u = inconclusive; x = no result shown; [ ] = another dose, or the depositor's remark. Unless noted, calls follow the shape of the dose curve; as a rule, active = well fitted curve in the direction sought with a large enough effect; inconclusive = small, poorly fitted or top-dose-only effect, or another doubt; inactive = no such curve, though single readings can be large; an effect the other way counts as inactive or inconclusive.

SMILES | Giardia FBPA inh | Pf growth 48h | NS1 inh | Pf growth 96h | Cycloheximide cs | Shiga inhibitor
CC(C)(C)c1ccc(NC(=O)N2CCN(c3ccc([N+](=O)[O-])cn3)CC2)cc1 | n | 5.22µM | n | 2.33µM | n | n
O=C(Nc1nc(-c2ccccc2)cs1)c1cccnc1 | n | n | n | x | n | n
COCCN(CCOC)Cc1c(O)ccc2c1O/C(=C\c1ccco1)C2=O | u | x | n | n | n | n
O=C(O)[C@@H]1[C@@H](C(=O)NCc2ccncc2)[C@@H]2C=C[C@@H]1O2 | x | x | n | x | x | x
Cc1cc(Cl)ccc1NC(=S)NCc1ccc(F)cc1 | n | u | n | u | n | n
N#Cc1c(SCC(=O)Nc2ccc(Cl)cc2Cl)sc2c(O)cc(=O)[nH]c12 | n | 2.94µM | n | n | n | n
COc1ccc(Cl)cc1NC(=O)C[n+]1cccc(C)c1 | n | 12µM | u | n | n | n
CC(=O)c1cccc(NC(=O)CCCCCn2nnc3ccccc3c2=O)c1 | n | 6.6µM | n | 3.3µM | n | n
CCOC(=O)C1CCCN(S(=O)(=O)c2cc(OCC(=O)NC3CCCCC3)c(C)cc2Cl)C1 (stereo not given) | n | x | n | 0.47µM | n | n
Cc1cccc(Nc2nc3c(c(=O)n(C)c(=O)n3C)n2Cc2ccccc2)c1 | n | n | n | x | n | n
Cc1cc(=S)nc(-c2ccccn2)[nH]1 | n | 10µM | n | 3.7µM | n | n
O=C(O)C1CC=CCC1C(=O)Nc1ccc2c(c1)OCCO2 (stereo not given) | n | n | n | n | 60.8 | 36.2
Cc1ccccc1Cn1cnc2c(oc3ccccc32)c1=O | n | n | x | n | n | n
COC(=O)N/N=C(\C)c1ccc(OC(F)F)cc1 | n | n | x | n | 35 | 80
CN(C)C(/C=C/Nc1cccc([N+](=O)[O-])c1)=C(C#N)C#N | n | n | x | n | n | n
CCCCCCCCCCCCCCCC(=O)OCC(O)C1OC(=O)C(O)=C1O (stereo not given) | n | x | x | x | n | n
COCCCNC(=O)c1ccccc1N(Cc1ccccc1)S(=O)(=O)c1ccccc1 | n | u | n | u | n | n
C=C1C(=O)O[C@@H]2[C@H]3O[C@]3(C)CCC=C(C)CC[C@@H]12 | n | x | n | x | x | x
COc1cccc(NC(=O)Nc2ccc3c(c2)CCC3)c1 | x | n | n | u | 39 | 75
O=C(Nc1nc2cc3c(cc2s1)OCCO3)c1cccs1 | n | n | n | n | 26.8 | n
O=C(Cc1ccccc1[N+](=O)[O-])NCCC1=CCCCC1 | n | n | n | u | 26 | 61
OCCCNC(=S)Nc1ccc(Br)cc1Cl | n | n | n | n | 20.9 | 33.9
CC[N+](C)(C)CCN(Cc1ccc(Cl)cc1)c1ccccn1 | n | x | n | 2.62µM | n | n
O=c1c(-c2ccc(F)c(F)c2)nc2cncnc2n1Cc1ccc(F)cc1 | n | x | x | x | x | x
Cc1cccc(C)c1Nc1oc(-c2ccccc2)nc1-c1ccccc1 | n | x | x | x | x | x
SMILES | Giardia FBPA inh | Pf growth 48h | NS1 inh | Pf growth 96h | Cycloheximide cs | Shiga inhibitor
O=C(CN1CCC(c2nc3ccccc3s2)CC1)NCc1ccccc1 | n | u | n | n | n | n
Cc1cccc(OCc2cc(-c3ccccc3)no2)c1C | n | x | n | n | 48 | 86
COC(=O)c1ccc(OC)c(CN2CCCN(Cc3ccc(F)cc3)S2(=O)=O)c1 | n | u | n | n | n | n
NS(=O)(=O)c1cccc(NC(=O)CSc2ccccn2)c1 | n | n | n | x | 28 | n
CCOC(=O)CC(CC(C)=O)C(=O)OCC (stereo not given) | n | x | x | x | x | x
O=C(Nc1cccc(O)c1)c1ccc([N+](=O)[O-])cc1Cl | n | n | x | n | 32 | 61
Cc1nnc(SCC(=O)Nc2ccc3c(c2)OCCO3)n1CC1CCCO1 (stereo not given) | n | n | n | n | 7.4 | 30
Cc1ccc(S(=O)(=O)N[C@H]2COC(=O)C/C=C\[C@H](C)[C@@H](NS(=O)(=O)c3ccc(C)cc3)COC(=O)C/C=C\[C@@H]2C)cc1 | n[12.9 µM] | x | x | x | x | x
CCNC(C)(C)[C@@H](SS)c1ccc(Br)cc1 | x | x | n | x | x | x
CS(=O)(=O)c1ccc(Cl)c(NC(=O)COc2ccc3c(c2)CCC3)c1 | x | n | x | n | x | x
COc1cccc(NC(=O)c2ccc(C(=O)c3ccccc3)o2)c1 | n | n | x | u | 38 | 93
O=C(Nc1ccccc1N1CCCCC1)c1ccc(F)cc1 | n | x | n | u | n | n
COc1ccc(NC(=O)c2cccc(N3C(=O)NC4CC3(C)Oc3ccccc34)c2)cc1 (stereo not given) | n | x | n | x | n | n
CC1(NC(=O)Cc2csc(-c3cccc(Cl)c3)n2)CCS(=O)(=O)C1 (stereo not given) | x | n | x | n | x | x
O=C(NCCc1nnc2ccccn12)c1cccs1 | x | n | n | n | 35.6 | 51.0
COc1ccc2c(c1)C(=NO)c1cc(OC)ccc1-2 | n | n | n | x | 18 | 22
O=C1NN=C(c2ccccc2)CC1c1c[nH]c2ccccc12 (stereo not given) | n | n | x | u | 24.5 | n
COC(=O)c1ccc(NC(=O)Cc2ccccc2)cc1 | n | n | n | x | 49.5 | 100.2
Cc1ccccc1Cn1nc(C)c(NC(=O)/C=C/c2cnn(C)c2C)c1C | n | u | n | u | n | n
Cc1ccc(C(=O)OCC(=O)NNC(=O)COc2ccc(Cl)cc2)c(O)c1 | x | n | x | n | x | x
O=C1Nc2cccnc2N(C(=O)CCl)c2ccccc21 | n | n[0.00184 µM] | n | u | n | n
O=C(C1COc2ccccc2O1)N1CCN(c2nc3c(F)cc(F)cc3s2)CC1 (stereo not given) | x | n | x | n | x | x
Cc1cccnc1CNC(=O)C1CCC(=O)N(CCc2cccc(F)c2)C1 (stereo not given) | n | n | n | n | n | n
O=C1c2ccccc2NC(c2ccc(O)cc2)N1Cc1ccco1 (stereo not given) | n | n | n | u | n | n
O=C(CSc1cccc[n+]1[O-])Nc1cccc(Oc2ccccc2)c1 | n | n | x | n | 21 | n
SMILES | Giardia FBPA inh | Pf growth 48h | NS1 inh | Pf growth 96h | Cycloheximide cs | Shiga inhibitor
CC1CC(C)(C)CC2(C1)NC(=O)N(CC(=O)N(C)Cc1nc3ccccc3c(=O)[nH]1)C2=O (stereo not given) | x | n | x | n | x | x
COc1ccc(-c2cccc(-c3cc(=O)oc4cc5c(cc34)OCO5)c2)cc1 | n | x | x | x | 30 | n
Cc1ccc(-n2c(=S)[nH]c3c(oc4ccccc43)c2=O)cc1 | n | n | n | n | 39.6 | 69.2
Cc1cc(C)cc(NC(=O)c2cccc(C(=O)Nc3cc(C)cc(C)c3)n2)c1 | n | n | n | n | n | n
S=C(NCc1ccco1)Nc1ccc(Br)cc1Cl | n | n | n | n | 18.3 | n
CCc1ccc(N(CC(=O)N2CCOCC2)S(C)(=O)=O)cc1 | n | n | n | 13µM | n | x
CC(=O)NCCC1CCN(C(=O)c2cc(COc3ccc(C)nc3)on2)CC1 | n | n | n | n | n | n
Cc1nn(-c2ccc(Br)cc2)c(=O)c2ccccc12 | n | n | n | n | 70 | 125
CC(C)C(=O)NC(Nc1cccc([N+](=O)[O-])c1)C(Cl)(Cl)Cl (stereo not given) | n | 1.9µM | n | n | n | n
COc1ccc(-n2c(-c3ccc(Cl)cc3)c[n+]3c2CCCCC3)cc1 | n | 1.04µM | n | 0.465µM | n | n
CC(NC(=O)Nc1ccccc1Cl)c1ccc2c(c1)OCO2 (stereo not given) | n | n | n | n | n | n
